The structures appear in SMILES notation. Values joined by “and” are separate entries in the source; they are usually repeats but may differ in a detail not shown here. Equal entries are not always repeated. For some of these results: Potency and affinity values are given separately.

The text below walks through data of ChEMBL document CHEMBL3988442, “University of Dundee, Small-Polar-MMV Screening Library” (2021).

Holding throughout (design): scale not given: direction of the effect not stated beside the values
The target of assay [1] is Protein translocase subunit SecA (Escherichia coli (strain K12)) (UniProt P10408). Briefly: Assay to Identify E. coli SecA ATPase Inhibitors. Format: functional. The note with it: 30 µM.
Sequence of Protein translocase subunit SecA (Escherichia coli (strain K12)) (P10408 whole entry): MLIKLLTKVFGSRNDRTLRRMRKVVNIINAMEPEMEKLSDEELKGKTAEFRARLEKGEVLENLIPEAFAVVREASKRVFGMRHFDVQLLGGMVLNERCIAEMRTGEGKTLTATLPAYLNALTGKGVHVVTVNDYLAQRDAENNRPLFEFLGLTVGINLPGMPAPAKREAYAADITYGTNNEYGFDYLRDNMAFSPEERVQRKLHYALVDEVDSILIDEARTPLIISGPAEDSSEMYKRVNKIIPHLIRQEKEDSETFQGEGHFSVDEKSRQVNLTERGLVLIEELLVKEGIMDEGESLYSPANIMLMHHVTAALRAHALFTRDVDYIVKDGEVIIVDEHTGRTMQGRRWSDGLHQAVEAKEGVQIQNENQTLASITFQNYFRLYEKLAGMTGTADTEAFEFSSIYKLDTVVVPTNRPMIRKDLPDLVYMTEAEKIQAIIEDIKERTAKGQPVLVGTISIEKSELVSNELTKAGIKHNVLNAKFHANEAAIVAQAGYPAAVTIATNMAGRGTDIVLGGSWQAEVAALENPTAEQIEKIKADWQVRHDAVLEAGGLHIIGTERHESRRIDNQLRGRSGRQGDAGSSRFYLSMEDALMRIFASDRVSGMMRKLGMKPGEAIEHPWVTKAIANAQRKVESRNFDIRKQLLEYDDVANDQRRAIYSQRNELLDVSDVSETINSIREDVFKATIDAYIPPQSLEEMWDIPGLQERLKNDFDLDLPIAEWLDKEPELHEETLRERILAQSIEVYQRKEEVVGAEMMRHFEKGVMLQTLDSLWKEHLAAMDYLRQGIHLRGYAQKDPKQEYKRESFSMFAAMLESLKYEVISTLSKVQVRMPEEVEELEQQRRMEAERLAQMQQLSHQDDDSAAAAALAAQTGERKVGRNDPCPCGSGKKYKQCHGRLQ
Assay [2] addresses T1, Ubiquitin-activating enzyme e1, putative (Leishmania donovani (strain BPK282A1)) (UniProt E9BSI1).
T1 sequence (whole entry): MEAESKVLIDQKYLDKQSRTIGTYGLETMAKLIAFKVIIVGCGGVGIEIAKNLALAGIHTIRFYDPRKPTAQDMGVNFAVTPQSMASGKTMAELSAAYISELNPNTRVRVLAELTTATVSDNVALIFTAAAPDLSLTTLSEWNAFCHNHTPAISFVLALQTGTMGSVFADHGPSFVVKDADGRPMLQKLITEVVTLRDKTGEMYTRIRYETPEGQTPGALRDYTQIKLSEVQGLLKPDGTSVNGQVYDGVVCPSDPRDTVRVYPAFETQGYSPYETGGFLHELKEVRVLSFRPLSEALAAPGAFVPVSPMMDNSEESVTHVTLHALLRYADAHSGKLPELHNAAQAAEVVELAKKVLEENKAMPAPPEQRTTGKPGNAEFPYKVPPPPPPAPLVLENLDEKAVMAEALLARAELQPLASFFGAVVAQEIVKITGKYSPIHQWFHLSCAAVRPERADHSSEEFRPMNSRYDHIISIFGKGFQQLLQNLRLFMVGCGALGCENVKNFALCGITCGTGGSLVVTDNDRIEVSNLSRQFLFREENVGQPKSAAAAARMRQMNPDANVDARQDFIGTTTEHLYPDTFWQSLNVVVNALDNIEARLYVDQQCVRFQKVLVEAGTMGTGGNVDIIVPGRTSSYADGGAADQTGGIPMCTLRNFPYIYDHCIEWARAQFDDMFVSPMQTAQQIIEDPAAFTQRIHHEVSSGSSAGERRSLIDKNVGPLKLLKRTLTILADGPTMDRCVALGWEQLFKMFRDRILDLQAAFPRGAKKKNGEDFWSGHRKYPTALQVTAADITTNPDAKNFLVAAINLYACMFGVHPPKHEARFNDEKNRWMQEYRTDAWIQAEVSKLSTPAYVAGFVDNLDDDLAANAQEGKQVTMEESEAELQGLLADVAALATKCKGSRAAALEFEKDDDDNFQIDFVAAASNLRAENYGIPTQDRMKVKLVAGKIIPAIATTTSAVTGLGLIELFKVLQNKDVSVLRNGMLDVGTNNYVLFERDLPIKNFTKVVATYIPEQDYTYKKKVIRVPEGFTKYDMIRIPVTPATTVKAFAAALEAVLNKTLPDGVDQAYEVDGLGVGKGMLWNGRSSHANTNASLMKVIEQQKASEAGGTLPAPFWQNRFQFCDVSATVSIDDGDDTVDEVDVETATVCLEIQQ
Briefly: Leishmania donovani Ubiquitin Activating Enzyme (LdE1). The note with it: 30 µM. Format: functional.

Assay [3] addresses AMP-activated protein kinase, AMPK (Homo sapiens) (UniProt P54646+O43741+P54619+Q9UGJ0+Q9Y478+Q13131+Q9UGI9). Briefly: AMP-dependent Kinase enzyme assay. An in vitro enzyme assay that detects ADP turnover that is directly proportional to AMPK activity. This uses naive AMPK that is activated during the assay with MK-8722. The note with it: 30 µM. The class given is functional.

Assay [4] addresses Sialic acid-binding Ig-like lectin 9 (Homo sapiens) (UniProt Q9Y336). Briefly: Hs-Siglec9 ALPHAscreen SOP 20170721. The settings on record: 10 µM.
In a further assay the test system is Trypanosoma cruzi. Briefly: Trypanosoma cruzi phosphomannomutase and mannose-1-phosphate guanylyltransferase assay. The note with it: 10 µM. Format: functional.
Assay [5] deals with T2, Arginase-2, mitochondrial (Homo sapiens) (UniProt P78540).
T2 sequence (whole entry): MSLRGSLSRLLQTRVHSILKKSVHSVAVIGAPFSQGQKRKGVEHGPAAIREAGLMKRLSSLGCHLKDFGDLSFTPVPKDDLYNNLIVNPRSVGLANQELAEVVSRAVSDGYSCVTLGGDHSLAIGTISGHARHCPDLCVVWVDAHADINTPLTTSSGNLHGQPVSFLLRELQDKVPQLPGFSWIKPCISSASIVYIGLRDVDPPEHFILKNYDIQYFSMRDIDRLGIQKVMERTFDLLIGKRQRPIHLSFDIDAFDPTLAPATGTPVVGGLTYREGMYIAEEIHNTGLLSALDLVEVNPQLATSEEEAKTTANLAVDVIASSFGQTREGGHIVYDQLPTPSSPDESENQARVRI
As to the kind of experiment: in vitro enzyme assay to detect the production of urea directly proportional to the activity of Arginase II. Also: in the data most compounds retested in dose-response had high values. Format: functional. The note with it: 33.3 µM.

Assay [6] addresses T3, Proteasome subunit beta (Trypanosoma cruzi) (UniProt O96673).
T3 sequence (whole entry): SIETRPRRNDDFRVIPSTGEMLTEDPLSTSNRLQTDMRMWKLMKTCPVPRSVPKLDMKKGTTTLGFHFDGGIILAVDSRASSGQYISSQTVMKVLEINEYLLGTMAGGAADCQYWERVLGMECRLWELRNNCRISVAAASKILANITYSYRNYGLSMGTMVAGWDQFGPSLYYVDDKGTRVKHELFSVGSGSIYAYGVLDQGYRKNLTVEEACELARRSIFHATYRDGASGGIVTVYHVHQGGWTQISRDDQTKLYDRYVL
Briefly: Trypanosoma cruzi proteasome chymotrypsin-like activity (TcProtChymo) assay. Also: in the data most compounds retested in dose-response had high values. Format: functional. The note with it: 9.37 µM.

For the next assay, the species on record is Homo sapiens. Briefly: To identify inhibition of the IFN signalling (Jak-Stat) pathway via expression of an eGFP reporter gene under the control of an IFN-stimulated response element (ISRE) containing MxA promoter. Format: functional. The settings on record: 30 µM. (A reporter such as luciferase makes a cellular process visible.)
Assay [7] has as its target T4, Tyrosyl-tRNA synthetase, putative (Trypanosoma cruzi (strain CL Brener)) (UniProt Q4DSP6).
T4 sequence (whole entry): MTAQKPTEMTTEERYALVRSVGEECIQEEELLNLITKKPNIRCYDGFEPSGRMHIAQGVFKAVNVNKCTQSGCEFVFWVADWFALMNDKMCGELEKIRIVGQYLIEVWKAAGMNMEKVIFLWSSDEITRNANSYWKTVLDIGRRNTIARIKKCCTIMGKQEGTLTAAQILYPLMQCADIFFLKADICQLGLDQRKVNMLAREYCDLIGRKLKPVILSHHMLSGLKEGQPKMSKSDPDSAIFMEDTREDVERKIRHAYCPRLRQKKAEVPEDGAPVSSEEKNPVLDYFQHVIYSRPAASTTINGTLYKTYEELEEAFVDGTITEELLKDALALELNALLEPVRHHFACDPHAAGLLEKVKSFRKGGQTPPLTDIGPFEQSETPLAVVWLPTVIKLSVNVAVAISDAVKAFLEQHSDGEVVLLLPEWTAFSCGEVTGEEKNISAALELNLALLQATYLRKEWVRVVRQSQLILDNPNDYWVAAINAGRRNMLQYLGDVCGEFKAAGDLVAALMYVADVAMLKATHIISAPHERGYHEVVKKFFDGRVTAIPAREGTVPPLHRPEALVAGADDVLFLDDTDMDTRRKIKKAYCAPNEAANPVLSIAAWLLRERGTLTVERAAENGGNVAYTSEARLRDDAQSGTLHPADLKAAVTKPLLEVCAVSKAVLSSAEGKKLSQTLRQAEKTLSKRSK
Briefly: Trypanosoma cruzi tyrosyl tRNA synthetase (TcYRS) _High Tyrosine SOP. Also: in the data most compounds retested in dose-response had high values. Format: functional. The settings on record: 30 µM.

The target of assay [8] is T4, Tyrosyl-tRNA synthetase, putative (Trypanosoma cruzi (strain CL Brener)). Briefly: Trypanosoma cruzi tyrosyl tRNA synthetase (TcYRS) SOP. The class given is functional. The note with it: 30 µM.
Assay [9] deals with Chromo domain-containing protein 1 (Saccharomyces cerevisiae (strain ATCC 204508 / S288c) (Baker's yeast)) (UniProt P32657). As to the kind of experiment: ScCHD-1 Enzyme Inhibition Assay. Also: in the data most compounds retested in dose-response had high values. Format: functional. The settings on record: 30 µM.
Sequence of Chromo domain-containing protein 1 (Saccharomyces cerevisiae (strain ATCC 204508 / S288c) (Baker's yeast)) (P32657 whole entry, the tested form may be a part): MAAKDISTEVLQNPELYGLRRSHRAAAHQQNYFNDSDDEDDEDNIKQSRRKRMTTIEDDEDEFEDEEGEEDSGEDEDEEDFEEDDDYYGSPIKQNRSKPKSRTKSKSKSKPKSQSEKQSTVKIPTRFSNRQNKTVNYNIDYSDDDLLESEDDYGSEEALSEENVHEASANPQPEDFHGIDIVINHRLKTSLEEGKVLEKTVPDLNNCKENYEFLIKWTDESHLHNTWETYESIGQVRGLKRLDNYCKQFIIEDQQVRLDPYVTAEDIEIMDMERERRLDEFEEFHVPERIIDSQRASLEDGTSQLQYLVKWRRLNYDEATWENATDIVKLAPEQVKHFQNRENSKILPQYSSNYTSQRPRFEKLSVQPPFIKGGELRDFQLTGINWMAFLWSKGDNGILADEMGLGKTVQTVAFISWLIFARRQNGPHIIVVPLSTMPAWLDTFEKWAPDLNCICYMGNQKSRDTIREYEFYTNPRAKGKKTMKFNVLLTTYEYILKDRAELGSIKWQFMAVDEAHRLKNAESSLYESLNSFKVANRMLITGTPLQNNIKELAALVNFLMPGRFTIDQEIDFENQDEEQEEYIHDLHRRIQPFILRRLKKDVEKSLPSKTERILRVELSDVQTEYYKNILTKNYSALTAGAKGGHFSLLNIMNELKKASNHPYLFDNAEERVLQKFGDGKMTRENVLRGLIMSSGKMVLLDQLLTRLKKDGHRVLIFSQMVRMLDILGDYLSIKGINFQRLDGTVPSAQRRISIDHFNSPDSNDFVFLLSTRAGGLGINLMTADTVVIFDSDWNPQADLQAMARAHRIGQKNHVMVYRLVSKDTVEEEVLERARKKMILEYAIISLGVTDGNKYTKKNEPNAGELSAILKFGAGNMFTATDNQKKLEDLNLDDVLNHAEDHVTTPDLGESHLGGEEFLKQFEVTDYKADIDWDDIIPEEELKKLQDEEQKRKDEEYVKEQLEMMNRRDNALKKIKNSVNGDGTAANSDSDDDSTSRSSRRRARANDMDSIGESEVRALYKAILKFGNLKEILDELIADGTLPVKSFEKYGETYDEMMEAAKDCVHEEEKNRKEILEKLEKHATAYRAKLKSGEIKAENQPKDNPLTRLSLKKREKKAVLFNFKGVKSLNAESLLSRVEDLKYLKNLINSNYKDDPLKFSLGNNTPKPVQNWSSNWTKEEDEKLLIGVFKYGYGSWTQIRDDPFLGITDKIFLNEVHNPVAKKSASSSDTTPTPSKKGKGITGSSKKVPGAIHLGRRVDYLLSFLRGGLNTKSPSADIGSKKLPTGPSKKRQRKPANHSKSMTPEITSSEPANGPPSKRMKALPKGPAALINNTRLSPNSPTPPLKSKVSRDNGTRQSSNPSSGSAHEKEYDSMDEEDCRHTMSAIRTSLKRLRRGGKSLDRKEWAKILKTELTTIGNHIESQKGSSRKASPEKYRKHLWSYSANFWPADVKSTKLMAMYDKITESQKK
Another assay concerns N/A. As to the kind of experiment: Trypanosoma cruzi proteasome luciferase counter-screen. The class given is functional. The settings on record: 9.37 µM.

Sequence of Sialic acid-binding Ig-like lectin 9 (Homo sapiens) (Q9Y336 whole entry): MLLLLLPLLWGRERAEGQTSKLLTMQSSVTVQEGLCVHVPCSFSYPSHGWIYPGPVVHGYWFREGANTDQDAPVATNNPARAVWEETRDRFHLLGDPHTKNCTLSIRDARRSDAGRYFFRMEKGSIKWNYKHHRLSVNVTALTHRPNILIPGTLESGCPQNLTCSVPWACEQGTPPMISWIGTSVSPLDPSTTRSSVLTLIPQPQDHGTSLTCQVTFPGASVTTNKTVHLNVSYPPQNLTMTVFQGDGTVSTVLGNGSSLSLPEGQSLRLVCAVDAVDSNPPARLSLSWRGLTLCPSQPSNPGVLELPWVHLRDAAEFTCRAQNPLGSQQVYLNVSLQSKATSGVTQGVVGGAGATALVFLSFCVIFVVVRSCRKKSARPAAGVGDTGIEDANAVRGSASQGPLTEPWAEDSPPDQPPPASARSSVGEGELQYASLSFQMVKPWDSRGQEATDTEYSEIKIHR

Regarding `Cc1ccc(-n2nnc(CC(=O)N3CCSCC3)c2C)cc1`, the Percent Effect is -3.7% in [1]; 20.8% in assay [2]; -1.3% in assay [3]; 11.8% in assay [4]; 3.83% with Trypanosoma cruzi; -5.52% in [5]. Also, the Percent Effect in assay [6] was 11.2%; in the assay filed under Homo sapiens, -2.27%; in [7] it was 5.38%; in assay [8], 21%; in assay [9], -9.71%.

Consider `CC(C)n1ccnc1CN1CCCN(C(=O)CC2C=CCC2)CC1` (stereo unspecified), for which the Percent Effect in [1] was -5.72%; in assay [2], -1.27%; in [3], 12.6%; in [4] it was -5.19%; in the assay on Trypanosoma cruzi it was -3.18%; in [5] it was -6.67%. Moreover, the Percent Effect was 17.8% in [6]; 9.57% in the assay listed under Homo sapiens; -2.08% in assay [7]; -5.06% in [8]; -12.8% in [9].

On to `CCC1CCCN(C(=O)Cc2csc(-c3ncccn3)n2)C1` (stereo unspecified), for which the Percent Effect in assay [1] was -2.19%; in [2], 21.1%; in [3], 0.0664%; in assay [4] it was -8.02%; in the assay with Trypanosoma cruzi, 5.26%; in assay [5], -1.92%. Moreover, the Percent Effect is 24.1% in assay [6]; 25.1% in the assay listed under Homo sapiens; 5.39% in assay [7]; 17.1% in assay [8]; -12.4% in assay [9].

Consider `COCCN(C)Cc1ccc(OC)c(OC(F)F)c1`, for which the Percent Effect in assay [1] is -0.72%; in assay [2] it was 0%; in [3], 2.88%; in [4] it was 0.875%; in the assay on Trypanosoma cruzi, -20.8%; in [5] it was 6.9%. In addition, the Percent Effect is 0.499% in assay [6]; -9.7% in the assay filed under Homo sapiens; -1.07% in assay [7]; -6.17% in assay [8]; 2.42% in [9].

With `Cn1ccnc1CN1CCN(Cc2ccccc2C#N)CC1`, the Percent Effect is -5.61% in assay [1]; 18.4% in [2]; -14.9% in [3]; 6.65% in [4]; 2.52% in the assay with Trypanosoma cruzi; -0.719% in assay [5]. In addition, the Percent Effect in assay [6] is 6.34%; in the assay filed under Homo sapiens it was 5.87%; in assay [7], 12.3%; in [8], 18.5%; in assay [9], -9.79%.

With `CCOc1cc(C(=O)N2CCCC(c3cc(C(N)=O)[nH]n3)C2)ccn1` (stereo unspecified), the Percent Effect is -4.21% in [1]; 10.5% in assay [2]; 5.83% in assay [3]; -2.38% in assay [4]; 7.94% in the assay on Trypanosoma cruzi; 0% in assay [5]. For the same compound, the Percent Effect in assay [6] is 5.5%; in the assay filed under Homo sapiens, -0.364%; in assay [7], 3.45%; in assay [8] it was 16.1%; in [9], -0.329%.

As for `CC(=O)NCC(=O)N1C[C@H](OCc2cccnc2)[C@H]2COC[C@H]21`, the Percent Effect is -4.16% in [1]; 2.7% in assay [2]; 1.91% in assay [3]; 2.9% in [4]; -4.49% in the assay on Trypanosoma cruzi; 2.5% in assay [5]. Also, the Percent Effect was 12.3% in assay [6]; 5.47% in the assay filed under Homo sapiens; 4.95% in assay [7]; 6.1% in assay [8]; -2.54% in [9].

For `NC(=O)C1CCN(Cc2cccc(NC(=O)c3ccsc3)c2)CC1`, the Percent Effect is -6.14% in assay [1]; 2.67% in assay [2]; -1.03% in assay [3]; 5.05% in [4]; 3.99% in the assay with Trypanosoma cruzi; -2.08% in assay [5]. Further, the Percent Effect is 7.85% in [6]; 17% in the assay listed under Homo sapiens; 7.1% in [7]; 13.6% in [8]; -5.67% in [9].

Regarding `Cc1occc1C(=O)N1CCC2(CC1)C(c1cnn(C)c1)CC(=O)N2C` (stereo unspecified), the Percent Effect was -5.4% in assay [1]; 13.5% in [2]; 6.87% in assay [3]; -12.9% in [4]; -4.59% in the assay with Trypanosoma cruzi; 1.59% in [5]. Further, the Percent Effect is 11.5% and 13.8% with N/A; 15.9% in the assay listed under Homo sapiens; -11.9% in [7]; 7.69% in [8]; -4.17% in assay [9].

Regarding `Cn1cccc1C(=O)N[C@@H]1CN(CC2CC2)[C@@H]2COC[C@@H]21`, the Percent Effect is -2.02% in [1]; 5.33% in assay [2]; -1.14% in [3]; 25.9% in [4]; -7.14% with Trypanosoma cruzi; -54.7% in [5]. The Percent Effect in assay [6] is -2.73%; in the assay filed under Homo sapiens, -2.91%; in assay [7] it was 1.04%; in [8], 7.5%; in assay [9], -7.28%.

Consider `O=C(NC1(c2nnn(Cc3ccncc3)n2)CCCC1)c1ccccc1`, for which the Percent Effect was -6.65% in assay [1]; 2.67% in assay [2]; -7.02% in assay [3]; 6.6% in [4]; 1.85% in the assay on Trypanosoma cruzi; 0.521% in [5]. The Percent Effect in assay [6] was -25.6%; in the assay listed under Homo sapiens, -24.1%; in assay [7], 7.1%; in assay [8], 16.1%; in assay [9], -2.08%.
